Unmarked numbers belong to inactive results. For some of these results: Entries with a potency or affinity are not part of this list. Active and inactive are the calls of the source. Unless noted, no rule for the calls is given here.

Assay [1] is described as follows: antimalarial activity against Dd2 strain (AID 2302;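 active = growth inhibition above 50% at the single 2 µM test dose, taken to imply half-maximal potency below 2 µM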;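 also: 0% = DMSO untreated growth and 100% = chloroquine plus artemisinin killed control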). As to conditions: P. falciparum Dd2 in RBCs, LDH growth readout, 72 h; at 2 µM; stronger effect = higher value.
Assay [2] is described as follows: HepG2 cytotoxicity, primary screen, cytotoxicity control for P. falciparum antimalarial project, cell-based, ATP luminescence (AID 2303;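 active = inhibition above 50%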;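 also: 0% = DMSO wells and 100% = digitonin-killed cells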). Particulars: HepG2 viability, 24-48 h, at 10 µM, stronger effect = higher value.
In assay [3] the target is L-lactate dehydrogenase (Plasmodium falciparum (isolate CDC / Honduras)) (UniProt Q27743). As to the kind of experiment: PfLDH activity inhibition – cell lysate, 3D7 strain, counter-screen for P. falciparum growth inhibition project (AID 2304).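 Also: 0% = vehicle and 100% = reference inhibitor.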 As to conditions: P. falciparum 3D7 crude extract, LDH APAD/NBT absorbance; at 2 µM; stronger effect = higher value. Background: The purpose of a counterscreen is to sort out artefacts and off-target activity.
L-lactate dehydrogenase (Plasmodium falciparum (isolate CDC / Honduras)), sequence (Q27743 whole entry, looked up): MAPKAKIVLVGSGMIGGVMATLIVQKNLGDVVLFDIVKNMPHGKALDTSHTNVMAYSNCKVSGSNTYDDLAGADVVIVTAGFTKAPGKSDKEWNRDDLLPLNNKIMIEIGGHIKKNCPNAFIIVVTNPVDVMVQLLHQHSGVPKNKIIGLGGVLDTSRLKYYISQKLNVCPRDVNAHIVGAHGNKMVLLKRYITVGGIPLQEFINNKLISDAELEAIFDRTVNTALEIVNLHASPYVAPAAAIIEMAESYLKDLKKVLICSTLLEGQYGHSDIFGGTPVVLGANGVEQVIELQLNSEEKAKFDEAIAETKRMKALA

Assay [4] can be described thus: inhibition of 3D7 malaria parasite growth – strain 3D7 (AID 2306).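 Also: 0% = DMSO wells and 100% = chloroquine plus artemisinin control wells.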 Particulars: P. falciparum 3D7 erythrocytic growth, LDH absorbance, 72 h; at 2 µM; stronger effect = higher value.
Assay [5] has as its target Calcium-dependent protein kinase 1 (Plasmodium falciparum (isolate 3D7)) (UniProt P62344). The assay is described as follows: PfCDPK1 kinase inhibitors, biochemical, TCAMS library (AID 1159585; cut-off not given, nearly all actives have IC50 up to about 0.98 µM;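 also: inhibitors leave more ATP so luminescence rises with inhibition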). Particulars: recombinant PfCDPK1, Kinase-Glo ATP depletion luminescence.
The target in assay [6] is Plasmodium falciparum protein kinase 6 (PK6, PF3D7_1337100) (UniProt Q8IDW1). The assay is described as follows: PfPK6 kinase inhibitors, biochemical, TCAMS library (AID 1159586). Particulars: recombinant PfPK6, Kinase-Glo ATP depletion luminescence. For orientation: In Kinase-Glo more light means more ATP remaining.
Plasmodium falciparum protein kinase 6 (PK6, PF3D7_1337100), sequence (Q8IDW1 1-305): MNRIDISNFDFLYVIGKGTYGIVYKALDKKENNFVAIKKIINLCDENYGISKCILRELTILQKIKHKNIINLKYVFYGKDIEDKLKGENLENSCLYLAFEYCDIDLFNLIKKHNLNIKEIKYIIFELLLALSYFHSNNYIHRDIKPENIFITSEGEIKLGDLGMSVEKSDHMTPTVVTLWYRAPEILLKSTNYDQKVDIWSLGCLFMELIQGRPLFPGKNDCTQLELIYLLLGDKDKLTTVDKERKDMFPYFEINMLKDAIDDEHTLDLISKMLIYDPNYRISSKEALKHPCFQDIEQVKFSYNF
In assay [7] the target is Protein kinase 7 (PK7), Plasmodium falciparum 3D7 (PF3D7_0213400) (UniProt Q7YTF7). As to the kind of experiment: inhibition of Plasmodium PK7 catalytic activity – biochemical, TCAMS antimalarial set, Kinase-Glo luminescence (AID 1159587). Particulars: recombinant PfPK7, Kinase-Glo ATP depletion luminescence.
Protein kinase 7 (PK7), Plasmodium falciparum 3D7 (PF3D7_0213400), sequence (Q7YTF7 1-343): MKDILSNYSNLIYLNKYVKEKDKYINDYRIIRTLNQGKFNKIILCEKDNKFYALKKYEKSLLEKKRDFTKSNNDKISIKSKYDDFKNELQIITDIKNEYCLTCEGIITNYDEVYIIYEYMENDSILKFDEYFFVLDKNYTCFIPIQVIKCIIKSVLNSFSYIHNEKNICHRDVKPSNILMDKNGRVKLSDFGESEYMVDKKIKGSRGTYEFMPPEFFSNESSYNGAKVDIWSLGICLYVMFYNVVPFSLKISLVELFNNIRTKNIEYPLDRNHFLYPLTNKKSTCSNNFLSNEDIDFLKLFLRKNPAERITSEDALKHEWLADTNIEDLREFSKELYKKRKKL
Assay [8] deals with Calcium-dependent protein kinase 4 (Plasmodium falciparum (isolate 3D7)) (UniProt Q8IBS5). As to the kind of experiment: PfCDPK4 kinase inhibitors, biochemical, TCAMS library (AID 1159588; cut-off not given, nearly all actives have IC50 up to about 0.91 µM). As to conditions: recombinant PfCDPK4, Kinase-Glo ATP depletion luminescence.
Calcium-dependent protein kinase 4 (Plasmodium falciparum (isolate 3D7)), sequence (Q8IBS5 whole entry, looked up): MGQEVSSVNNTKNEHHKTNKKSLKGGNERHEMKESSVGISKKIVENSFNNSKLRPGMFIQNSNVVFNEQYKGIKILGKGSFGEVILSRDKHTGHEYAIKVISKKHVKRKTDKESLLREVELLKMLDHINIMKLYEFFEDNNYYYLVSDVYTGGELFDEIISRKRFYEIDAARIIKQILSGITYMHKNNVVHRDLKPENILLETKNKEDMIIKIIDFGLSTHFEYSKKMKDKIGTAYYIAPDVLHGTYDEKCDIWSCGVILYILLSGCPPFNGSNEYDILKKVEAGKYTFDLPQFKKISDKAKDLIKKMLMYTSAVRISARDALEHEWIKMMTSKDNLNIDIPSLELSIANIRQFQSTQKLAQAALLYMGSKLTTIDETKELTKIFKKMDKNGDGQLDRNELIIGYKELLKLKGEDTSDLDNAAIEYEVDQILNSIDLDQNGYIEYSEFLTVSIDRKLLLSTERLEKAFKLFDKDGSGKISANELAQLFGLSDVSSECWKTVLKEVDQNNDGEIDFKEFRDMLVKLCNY

Calcium-dependent protein kinase 1 (Plasmodium falciparum (isolate 3D7)), sequence (P62344 whole entry, looked up): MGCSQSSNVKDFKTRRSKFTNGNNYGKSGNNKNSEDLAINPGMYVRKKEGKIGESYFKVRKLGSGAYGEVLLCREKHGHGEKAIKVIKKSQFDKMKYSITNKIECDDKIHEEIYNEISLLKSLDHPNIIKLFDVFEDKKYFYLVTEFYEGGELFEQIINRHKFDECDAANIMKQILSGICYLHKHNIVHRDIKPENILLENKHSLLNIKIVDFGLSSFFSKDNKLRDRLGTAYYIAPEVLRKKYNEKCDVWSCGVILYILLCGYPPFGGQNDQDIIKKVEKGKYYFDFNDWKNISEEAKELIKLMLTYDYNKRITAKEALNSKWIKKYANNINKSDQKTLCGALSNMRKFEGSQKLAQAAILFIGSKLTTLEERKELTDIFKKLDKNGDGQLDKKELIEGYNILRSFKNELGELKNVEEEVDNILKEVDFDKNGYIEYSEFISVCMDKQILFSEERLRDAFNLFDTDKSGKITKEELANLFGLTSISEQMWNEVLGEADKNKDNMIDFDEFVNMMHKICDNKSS

As for `Cc1cc(Cl)ccc1NC(=O)Nc1ccc2nccc(N3CCN(C)CC3)c2c1`, the growth inhibition in assay [1] was 74% (active); in assay [4], 101% (active). For the same molecule, the inhibition (usually the relative decrease from the control value, in per cent) in assay [2] was -1%; in assay [3], 1%. In addition, the outcome in assay [5], in assay [6], in assay [7] and in assay [8] was inactive.

With `COc1ccc(NC(=O)NC2CCN(c3ccnc4cc(Cl)ccc34)C2)cc1` (stereo not given), the growth inhibition in assay [1] is 69% (active); in assay [4], 101% (active). Further, the inhibition was 10% in assay [2] and -2% in assay [3]. Further, the outcome in assay [5], in assay [6], in assay [7] and in assay [8] was inactive.

For `COc1ccc2nccc(NN=Cc3ccc(F)cc3)c2c1`, the growth inhibition is 54% (active) in assay [1] and 98% (active) in assay [4]. Also, the values for the inhibition in assay [2] and in assay [3] were 2% and -2%, respectively. In addition, the result in assay [5], in assay [6], in assay [7] and in assay [8] was inactive.

On to `CCCC(C)Nc1nc(C)cc(N[C@@H](Cc2ccccc2)C(=O)NCc2cccc(F)c2)n1` (stereo not given in full), for which the growth inhibition in assay [1] was 75% (active); in assay [4], 100% (active). Further, the inhibition in assay [2] is 9%; in assay [3], -2%. Further, the outcome in assay [5], in assay [6], in assay [7] and in assay [8] was inactive.

Consider `COc1cccc(NC(=O)c2nc(N3CCN(c4ccncc4)CC3)ccc2Cl)c1`, for which the growth inhibition was 65% (active) in assay [1] and 97% (active) in assay [4]. The inhibition is 14% in assay [2] and 1% in assay [3]. Besides, the result in assay [5], in assay [6], in assay [7] and in assay [8] was inactive.

For the molecule `CCCCCCNC(=O)C1Cc2c([nH]c3ccc(C)cc23)C2(CCN(CCc3ccccc3)CC2)N1` (stereo not given), the growth inhibition was 24% in assay [1] and 85% (active) in assay [4]. For the same molecule, the figures for the inhibition in assay [2] and in assay [3] were 31% and 4%, respectively. Moreover, the result in assay [5], in assay [6], in assay [7] and in assay [8] was inactive.

With `CN(C)c1ccc(-c2ccc(C(=O)NC3CCN(Cc4ccc(F)cc4)CC3)s2)cc1`, the growth inhibition in assay [1] is 19%; in assay [4] it was 87% (active). The inhibition in assay [2] is 34%; in assay [3], -1%. In addition, the outcome in assay [5], in assay [6], in assay [7] and in assay [8] was inactive.

Consider `COc1cc2nc(N3CC(C)N(C(=O)Cc4ccc(-c5ccccc5)cc4)C(C)C3)nc(N)c2cc1OC` (stereo not given), for which the growth inhibition in assay [1] was 12%; in assay [4] it was 100% (active). Moreover, the inhibition in assay [2] is 26%; in assay [3], -5%. Besides, the outcome in assay [5], in assay [6], in assay [7] and in assay [8] was inactive.

In the case of `CCCc1ccc(NC(=O)c2cccc(CN3CCCN(Cc4cccc(O)c4)CC3)c2)cc1`, the results for the growth inhibition in assay [1] and in assay [4] were 40% and 97% (active), respectively. The inhibition in assay [2] is 15%; in assay [3], -2%. Further, the result in assay [5], in assay [6], in assay [7] and in assay [8] was inactive.

As for `N#Cc1ccc2c(c1)CCN(CCC1CCC(NC(=O)/C=C/c3cccc4cc[nH]c34)CC1)CC2` (stereo not given), the growth inhibition in assay [1] was 29%; in assay [4] it was 89% (active). For the same molecule, the inhibition is 22% in assay [2] and -3% in assay [3]. In addition, the outcome in assay [5], in assay [6], in assay [7] and in assay [8] was inactive.

As to `COC(=O)c1cccc(CNCc2ccc(-c3ccc(-c4nc5ccc(C(F)(F)F)cc5[nH]4)s3)cc2)c1`, the growth inhibition is 96% (active) in assay [1] and 101% (active) in assay [4]. For the same molecule, the inhibition in assay [2] is 34%; in assay [3], -2%. Besides, the outcome in assay [5], in assay [6], in assay [7] and in assay [8] was inactive.

As for `CCOc1cc(NCCSCc2nc[nH]c2C)nc2ccccc12`, the growth inhibition in assay [1] was 10%; in assay [4], 92% (active). Also, the values for the inhibition in assay [2] and in assay [3] were 4% and 1%, respectively. In addition, the outcome in assay [5], in assay [6], in assay [7] and in assay [8] was inactive.

Regarding `COc1ccc(CN2CCC(NCc3cccc(C(F)(F)F)c3)CC2)cc1`, the growth inhibition in assay [1] is 8%; in assay [4], 99% (active). Besides, the inhibition in assay [2] is 6%; in assay [3], 0%. Further, the result in assay [5], in assay [6], in assay [7] and in assay [8] was inactive.

On to `Cc1ccc2c(-c3ccc([N+](=O)[O-])o3)cc(C)nc2c1`, for which the growth inhibition in assay [1] was 47%; in assay [4] it was 95% (active). Also, the inhibition is 20% in assay [2] and 3% in assay [3]. For the same molecule, the result in assay [5], in assay [6], in assay [7] and in assay [8] was inactive.

Turning to `Cc1cc(NC(=O)Nc2ccc(I)c(OCCN(C)C)c2)ccc1Br`, the growth inhibition in assay [1] was 42%; in assay [4], 101% (active). The inhibition in assay [2] was 18%; in assay [3], 4%. Further, the result in assay [5], in assay [6], in assay [7] and in assay [8] was inactive.

Consider `COc1ccc2nccc([C@@H](O)CN3CCC(NCc4cc5cc(Cl)ccc5[nH]4)CC3)c2c1`, for which the growth inhibition is 64% (active) in assay [1] and 99% (active) in assay [4]. For the same molecule, the inhibition in assay [2] was 27%; in assay [3], 5%. The result in assay [5], in assay [6], in assay [7] and in assay [8] was inactive.

Consider `O=C(NCCCCN1CCC(c2ccc3c(c2OCCO)CCCC3)CC1)c1ccc2oc(-c3ccc(C(F)(F)F)cc3)cc2c1`, for which the growth inhibition in assay [1] was 56% (active); in assay [4] it was 93% (active). Besides, the inhibition was 54% (active) in assay [2] and 4% in assay [3]. The result in assay [5], in assay [6], in assay [7] and in assay [8] was inactive.

Take `Cc1ccc2c(c1)NC[C@@]21CCN(C[C@@H](O)C2CCN(c3ccnc(Cl)c3)CC2)C[C@@H]1C`: the growth inhibition was 69% (active) in assay [1] and 87% (active) in assay [4]. In addition, the inhibition in assay [2] is 46%; in assay [3] it was -5%. The outcome in assay [5], in assay [6], in assay [7] and in assay [8] was inactive.

Take `CCOc1ccc2c(NN=Cc3cc(OC)c(OC)c(OC)c3)cc(C)nc2c1`: the growth inhibition in assay [1] was 99% (active); in assay [4] it was 101% (active). The values for the inhibition in assay [2] and in assay [3] were 18% and -4%, respectively. The outcome in assay [5], in assay [6], in assay [7] and in assay [8] was inactive.

Take `Cc1ccc(F)c(NC(=O)c2c(-c3c(F)cccc3Cl)noc2C)c1`: the growth inhibition in assay [1] was 18%; in assay [4], 90% (active). The figures for the inhibition in assay [2] and in assay [3] were 13% and 0%, respectively. Besides, the outcome in assay [5], in assay [6], in assay [7] and in assay [8] was inactive.
